Consider three compounds from PubChem BioAssay (NCATS).

Records with an inconclusive call do not appear. Calls of active or inactive are those of the source. The call rests on the fitted dose curve; in most records, active means well fitted curve in the direction sought with a large enough effect in the signal ratio; inconclusive means small, poorly fitted or top-dose-only effect, or a change in a side signal; inactive means no such curve, though single readings can be large or run the other way; the % refers to the signal ratio.

Tumor necrosis factor (Homo sapiens), sequence (P01375 whole entry, looked up): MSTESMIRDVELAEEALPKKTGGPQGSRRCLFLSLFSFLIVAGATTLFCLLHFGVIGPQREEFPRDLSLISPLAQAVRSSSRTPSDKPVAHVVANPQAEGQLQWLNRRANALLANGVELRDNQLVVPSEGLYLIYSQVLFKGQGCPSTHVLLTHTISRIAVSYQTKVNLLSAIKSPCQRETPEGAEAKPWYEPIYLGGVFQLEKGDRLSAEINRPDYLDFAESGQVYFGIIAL

The target of this assay is Tumor necrosis factor (Homo sapiens) (UniProt P01375). Description: qHTS assay to identify small molecules that stimulate Tumor Necrosis Factor-alpha (TNF-alpha) secretion (AID 651757). The settings on record: Human cells, HTRF 665/615 ratio; series mostly up to 92.2 µM. The essentials:
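THP-1 cells were exposed to compounds for 17 hrs at 37 C, after which secreted TNF-alpha was measured by homogeneous HTRF (TR-FRET) using cryptate- and XL665-labeled anti-TNF-alpha antibodies, read after 3 hr at room temperature.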
On the technique in general: qHTS replaces the single test concentration by a dilution series.
With `CCCCCCCCCCCCOS(=O)(=O)O`, the outcome was inactive.
With `NCCNCCNCCNCCN`, the outcome was inactive.
Then `O=C1c2c(O)cccc2Cc2cccc(O)c21`, with “inactive”.
